Test results reported in PMC5540273 (PLoS ONE, 2017).

Each compound was assayed on FGFR2. Conditions: concentration: 1 μM,replicates: in singlicate; n = 1.
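Further: KINOMEscan kinase panel screen.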

COc1ccc(Nc2nccc(N3CCC(NC(=O)c4cccc(C#N)c4)C3)n2)cc1 (stereo not shown) [GSK1379730] was tested. Which “%Inh” value did it give?
The value was 19%.

C[C@@H](Oc1cc(-n2cnc3cc(-c4cnn(C)c4)ccc32)sc1C(N)=O)c1ccccc1Cl [GSK580432] was tested. Which “%Inh” value did it give?
The value was 89%.

For O=C(Nc1n[nH]c2cc(-c3ccco3)ccc12)C1CC1 [SB-737447], which “%Inh” value is on record?
Its value is 0%.

For COC(=O)Nc1nc2cc(Oc3ccc(NC(=O)Nc4cc(C(F)(F)F)ccc4Cl)cc3)ccc2[nH]1.Cl [GW697465], which “%Inh” value is on record?
Its value is 34%.

For Cc1cccc2c(-c3ccncc3)c(-c3ccc(F)cc3)nn12.Cl [GW461487], which “%Inh” value is on record?
Its value is 33%.

O=c1[nH]cc(-c2ccc(O)cc2)c2sc(-c3ccncc3)cc12 [GSK1033723] was tested. Which “%Inh” value did it give?
The value was 0%.

COc1cccc(CNC(=O)NC2CCN(c3ccnc(Nc4cc(OC)c(OC)c(OC)c4)n3)C2)c1 (stereo not shown) [GSK1379765] was tested. Which “%Inh” value did it give?
Its value is 49%.

How did the “%Inh” value turn out when COc1cccc(OC)c1C(=O)Nc1cccc(-c2nn3ccccc3c2-c2ccnc(Nc3cccc(F)c3)n2)c1 [GSK361065] was run?
The value was 0%.

For CC(=O)Nc1nc2cnc(Nc3cc(NC(=O)c4cccc(CC(C)(C)C#N)c4)ccc3C)nc2s1, which “%Inh” value is on record?
Its value is 1%.

Which “%Inh” value does the source give for CC(C)S(=O)(=O)N1CCN(Cc2ccc3c(c2)nc(NC(=O)c2ccsc2)n3C[C@H](O)c2ccccc2)CC1 [GW635815] here?
The value was 16%.

For Cc1ccc(Nc2ccnc(Nc3ccc4c(c3)CS(=O)(=O)C4)n2)cc1O.Cl [GW579362], which “%Inh” value is on record?
Its value is 79%.

For Cc1nnc(-c2ccc3occ(-c4ccc(S(C)=O)cc4)c3n2)o1 (stereo not shown), which “%Inh” value is on record?
Its value is 0%.

With O=C(Nc1cccc(C(F)(F)F)c1)c1cccc(Oc2ccc3nccn3n2)c1 as the compound, how does the “%Inh” value read?
Its value is 15%.

CCCC(=O)Nc1n[nH]c2ncccc12 [SB-601436] was tested. Which “%Inh” value did it give?
The value was 0%.

C[C@@H]1CNc2c(sc3ccc4nc(-c5ccc(O)cc5)ccc4c23)C(=O)N1 was tested. Which “%Inh” value did it give?
The value was 16%.

For COC(=O)c1cccc(NC(=O)NC2CCN(c3ccnc(NCc4ccc(F)cc4)n3)CC2)c1 [GSK1379860], which “%Inh” value is on record?
Its value is 27%.

For CC(=O)Nc1ccc(-c2cc3ncnc(SCC(=O)O)c3s2)cc1, which “%Inh” value is on record?
Its value is 15%.

How did the “%Inh” value turn out when NC(=O)c1ccc(-c2cc3ncnc(SCC(=O)O)c3s2)cc1 was run?
The value was 0%.

For C[C@@H]1CCN(C(=O)N2CCCC2)C[C@@H]1N(C)c1ncnc2[nH]ccc12, which “%Inh” value is on record?
The value was 9%.

Which “%Inh” value does the source give for CCn1c(-c2nonc2N)nc2cncc(Br)c21 [SB-738004] here?
Its value is 69%.

Which “%Inh” value does the source give for Cc1ccc(CC(=O)N2CCc3cc(-c4cn(C)c5ncnc(N)c45)ccc32)cc1 [GSK2634758] here?
The value was 14%.

Nc1nccc(-c2ccc3c(N)n[nH]c3c2)n1 [GSK1034945] was tested. Which “%Inh” value did it give?
The value was 0%.

For COc1cccc(C2=C(Nc3cccc(Cl)c3)C(=O)NC2=O)c1 [SB-341556], which “%Inh” value is on record?
The value was 23%.

Cc1n[nH]c2cc(Nc3ccnc(Nc4cccc(CN5CCOCC5)c4)n3)ccc12 [GW682569] was tested. Which “%Inh” value did it give?
Its value is 0%.

With Cl.Cl.NC[C@H](CC1CCCCC1)NC(=O)c1ccc(-c2ccnc3[nH]ccc23)s1 [GSK1581428] as the compound, how does the “%Inh” value read?
Its value is 0%.

Which “%Inh” value does the source give for COc1cc2c(Nc3ccc(NC(=O)c4ccccc4)cc3)ncnc2cc1OCCCN1CCOCC1 [GSK301329] here?
The value was 0%.

For C[C@@H](Oc1cc(-n2cnc3ccc(-c4ccncc4)cc32)sc1C(N)=O)c1ccccc1Cl [GSK483724], which “%Inh” value is on record?
The value was 6%.

With NC(=O)Nc1sc(-c2ccc(F)cc2)cc1C(N)=O [GW789449] as the compound, how does the “%Inh” value read?
The value was 7%.

For CN(c1ccc2c(c1)nc(NCc1ccc(F)cc1)n2C)c1ccnc(Nc2ccc(CS(C)(=O)=O)cc2)n1.Cl [GW813244], which “%Inh” value is on record?
Its value is 59%.

With c1ccc(Oc2ccc(Nc3ccnc4ccc(-c5ccccn5)cc34)cc2)cc1 [GW407034] as the compound, how does the “%Inh” value read?
Its value is 34%.

CS(=O)c1ccc(-c2coc3ccc(-c4n[nH]c(=O)o4)cc23)cc1 (stereo not shown) was tested. Which “%Inh” value did it give?
Its value is 8%.

How did the “%Inh” value turn out when CCN1CCN(CCCC(=O)Nc2n[nH]c3nc(-c4ccc(O)cc4)c(Br)cc23)CC1 [SB-731579] was run?
The value was 0%.

With CC(=O)c1c(-c2ccncc2)[nH]c(-c2ccncc2)c1C [GW493036] as the compound, how does the “%Inh” value read?
Its value is 0%.

With CSc1nccc(-c2c(-c3ccc(F)cc3)ncn2CCCN2CCOCC2)n1.Cl [SB-217146] as the compound, how does the “%Inh” value read?
The value was 0%.

How did the “%Inh” value turn out when CN1CCN(CCNc2nc3cc(Oc4ccc(NC(=O)Nc5cc(C(F)(F)F)ccc5F)cc4)ccc3[nH]2)CC1.Cl.Cl [GW768504] was run?
The value was 0%.

How did the “%Inh” value turn out when C[C@@H](Oc1cc(-n2cnc3cc(-c4ccncc4)ccc32)sc1C(N)=O)c1ccccc1Cl [GSK479719] was run?
The value was 57%.

Which “%Inh” value does the source give for O=C(Nc1cccc(Oc2ccc3nccn3n2)c1)Nc1cccc(C(F)(F)F)c1 here?
Its value is 4%.
